GLP-1R agonist = agonists of human GLP-1 receptor; P43220; HEK293 GLP-1R CRE-luciferase, luminescence, 4-6 h; cells express a hypersensitive GLP-1R form; Potency, µM (doses to about 45.6 µM), for inactives: at the highest dose activation, most hits filed as activators; 380,000 compounds, 0.007% hits; AID 624172; further: % of control where 0% means no effect
Target sequence (P43220 whole entry, looked up): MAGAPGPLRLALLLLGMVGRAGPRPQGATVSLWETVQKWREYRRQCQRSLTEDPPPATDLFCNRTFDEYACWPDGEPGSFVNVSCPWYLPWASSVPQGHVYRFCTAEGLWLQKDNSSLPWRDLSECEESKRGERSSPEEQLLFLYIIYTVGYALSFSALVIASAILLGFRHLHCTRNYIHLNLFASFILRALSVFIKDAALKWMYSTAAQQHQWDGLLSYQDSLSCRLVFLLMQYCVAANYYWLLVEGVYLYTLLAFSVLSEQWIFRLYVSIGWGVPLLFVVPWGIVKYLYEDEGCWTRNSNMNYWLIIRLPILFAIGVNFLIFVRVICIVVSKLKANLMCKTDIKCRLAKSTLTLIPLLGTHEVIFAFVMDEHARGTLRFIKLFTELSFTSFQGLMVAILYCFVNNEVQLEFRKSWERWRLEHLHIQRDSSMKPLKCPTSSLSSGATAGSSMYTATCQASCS
GLP1R inv ag = acts as inverse agonist at human GLP-1 receptor; 410,000 compounds, 1.6% hits; AID 624417; P43220; Potency, µM (highest dose often 38.3 µM), for the others: at the highest dose activity change, negative = inhibition, most hits filed as inhibitors; HEK293 GLP-1R CRE-luciferase, luminescence, 24 h; GLP-1R form is constitutively active; further: on the % scale 0 is the no-effect control and ±100 the full control effect; nearly all actives have a fitted effect of over 55% in size
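HEK293 cells stably co-expressing a cAMP-responsive luciferase reporter and constitutively active GLP-1R were seeded, incubated 12 h, then exposed to compounds for 24 h at 37 C. Luminescence was read 12 min after detection reagent; inverse agonists lower signal.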
BRCA1 expr act = increases BRCA1 expression; AID 624202; 380,000 compounds, 1.1% hits; Potency, µM (highest dose often 46.1 µM), for inactives: top-dose activation, hits mostly activators; MCF7-BRCA1-FFLuc reporter, luminescence, 48 h; response scale: scaled: vehicle 0%, 10 µM genistein 100%; further: nearly all actives have a fitted effect of over 80% in size
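Luminescence from a BRCA1-driven firefly luciferase in MCF7 cells was the read-out, taken 15 min after substrate addition following 48 h compound exposure at 37 °C. Data were normalized to a 10 microM genistein control and DMSO vehicle.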
Mito fusion act = inhibitors of mitochondrial division or activators of mitochondrial fusion. Potency, µM (top dose mostly 46.1 µM), for the others: at the top dose growth rescue (activation), usual class: activators. S. cerevisiae fusion-defective mutant growth rescue, CellTiterGlo 48 h. 320,000 compounds, 0.23% hits; further: % of control where 0% means no effect; nearly all actives have a fitted effect of over 45% in size
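S. cerevisiae fusion-defective temperature-sensitive mutants (e.g. fzo1-1, mgm1-5) grown 48 h at 37C in YPEG (ethanol/glycerol non-fermentable) medium with 23 nl compound per well; growth rescue read as CellTiterGlo luminescence.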
HEK293 tox = cytotoxicity in counter-screen for GLP-1R inverse agonists | HEK293 cAMP-luciferase reporter cells, luminescence, 24 h | Potency, µM (series often up to 38.3 µM), inactives show at the highest dose activity change, negative = inhibition, most hits filed as inhibitors | 410,000 compounds, 0.13% hits | AID 624418;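 further: loss of luciferase light is scored as toxicity; on the % scale 0 is the no-effect control and ±100 the full control effect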
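Seeding density was 200 cells/uL; after overnight-length (12 h) culture, 23 nL compounds went on for 24 h at 37 °C. Readout used a luciferase detection reagent, luminescence taken after 12 min at room temperature.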
The depositor's hits bear a star; ! = a repeat was not active. Most compounds without a hit are left out; they make up all but 2.8% or so of the library. The call rests on the fitted dose curve; in most records, active means well fitted curve in the direction sought with a large enough effect; inconclusive means small, poorly fitted or top-dose-only effect, or another doubt; inactive means no such curve, though single readings can be large; an effect the other way counts as inactive or inconclusive. Potency means the concentration at half of the fitted maximal effect.

For CC(C(=O)c1cn(C)c2ccccc12)c1ccccc1 (stereo unspecified) the results were GLP-1R agonist 3%, GLP1R inv ag inconclusive, BRCA1 expr act 2%, Mito fusion act 22% and HEK293 tox 5%.
`COc1cc2c(cc1O)CC[C@@H]1[C@@H]2CC[C@]2(C)[C@@H](O)CC[C@@H]12` gave GLP-1R agonist -1%, GLP1R inv ag 11µM*, BRCA1 expr act 0%, Mito fusion act 21µM*! and HEK293 tox -28%.
COc1cc2c3c(c1OC)Oc1ccc(cc1)C[C@H]1c4c(cc(OC)c(OC)c4Oc4ccc(cc4)C[C@@H]3N(C)CC2)CCN1C was read as GLP-1R agonist 0%, GLP1R inv ag inconclusive, BRCA1 expr act -16% and HEK293 tox inconclusive.
Screening CN1CCN(Cc2ccc3ccccc3c2)CC1 returned GLP-1R agonist -4%, GLP1R inv ag -33%, BRCA1 expr act 1%, Mito fusion act -2% and HEK293 tox 0%.
Screening C[n+]1c(-c2ccccc2)c2cc(N)ccc2c2ccc(N)cc21 returned GLP-1R agonist -3%, GLP1R inv ag 1.8µM*, BRCA1 expr act -49%, Mito fusion act -1% and HEK293 tox inconclusive.
For Cc1cccc(OCCNc2ncccc2[N+](=O)[O-])c1 the results were GLP-1R agonist inconclusive, GLP1R inv ag 2%, BRCA1 expr act 11µM* and HEK293 tox 6%.
CN(C)c1ccc(CN2CCc3nc(N4CCN(c5ccccn5)CC4)ncc3C2)cc1 was read as GLP1R inv ag inconclusive and HEK293 tox 1%.
`CCOc1ccc(NC(=O)c2cccn(Cc3cccc(Cl)c3)c2=O)cc1` gave GLP-1R agonist -2%, GLP1R inv ag 9%, BRCA1 expr act 2% and HEK293 tox 2%.
`COc1cccc(NP(=O)(Oc2ccccc2)Oc2ccccc2)c1` gave GLP-1R agonist -4%, GLP1R inv ag 5µM*, BRCA1 expr act -92%, Mito fusion act inconclusive and HEK293 tox 11%.
COc1ccc(C(=O)c2c(C)n(CCN3CCOCC3)c3ccccc23)cc1 was read as GLP-1R agonist 8%.
`CSc1ccccc1C(=O)C1CCCN(Cc2ccccn2)C1` (stereo unspecified) gave GLP-1R agonist -1%, GLP1R inv ag -24%, BRCA1 expr act 0%, Mito fusion act -1% and HEK293 tox -26%.
Screening Cn1c(NN=O)nc2ccccc21 returned GLP-1R agonist 13%, GLP1R inv ag 4.5µM*, BRCA1 expr act -40%, Mito fusion act 2% and HEK293 tox inconclusive.
For Cc1nonc1OCCNc1ccc([N+](=O)[O-])c2cccnc12 the results were GLP-1R agonist 20%, GLP1R inv ag -12%, BRCA1 expr act -6%, Mito fusion act inconclusive and HEK293 tox -9%.
`COC(=O)C1=C(c2cccc(C#N)c2)C[C@@H]2CC[C@H]1N2C(=O)NCCc1ccccc1` gave GLP-1R agonist 7%, GLP1R inv ag -2%, BRCA1 expr act -17%, Mito fusion act -7% and HEK293 tox -12%.
`CN(CC(=O)N1CCc2ccccc21)S(=O)(=O)c1cccs1` gave GLP-1R agonist -4%, GLP1R inv ag -1%, BRCA1 expr act 4µM*, Mito fusion act 3% and HEK293 tox -16%.
Screening CCC(C)N1C(=O)/C(=C/c2ccc3c(c2)CCN3CCCCl)C(=O)NC1=S (stereo unspecified) returned GLP-1R agonist -4%, GLP1R inv ag -1%, BRCA1 expr act -17%, Mito fusion act 1% and HEK293 tox -10%.
`C[C@]12CCC3C(CCC4=CC(O)CC[C@@]43/C=N/O)C1(O)CCC2C1=CC(=O)OC1` (stereo partly specified) gave GLP-1R agonist -8%, GLP1R inv ag inconclusive, BRCA1 expr act -95%, Mito fusion act 15% and HEK293 tox inconclusive.
For O=C(c1ccccc1)c1nn(-c2ccc(Cl)cc2)c(=O)cc1C(F)(F)F the results were GLP-1R agonist 30%, GLP1R inv ag 4µM*, BRCA1 expr act -102%, Mito fusion act 5% and HEK293 tox inconclusive.
For CC(C)CCCn1c(O)c(/C=C2/C=CC=N2)c(=O)[nH]c1=O the results were GLP-1R agonist 3%, GLP1R inv ag inconclusive, BRCA1 expr act -64%, Mito fusion act -2% and HEK293 tox inconclusive.
`Cc1ccc(-c2ccc(=O)n(CCC(=O)N3CCC4(CC3)OCCO4)n2)cc1` gave GLP-1R agonist -1%, GLP1R inv ag 3%, BRCA1 expr act 11µM*, Mito fusion act 0% and HEK293 tox 9%.
Screening O=C(CCn1nc(-c2ccc(Cl)cc2)ccc1=O)N1CCC2(CC1)OCCO2 returned GLP-1R agonist 6%, GLP1R inv ag 16%, BRCA1 expr act 0%, Mito fusion act -3% and HEK293 tox -10%.
For CCc1ccc(OCC(=O)NC(NC(=S)Nc2ccccc2)C(Cl)(Cl)Cl)cc1 (stereo unspecified) the results were GLP-1R agonist 4%, GLP1R inv ag 4µM*, BRCA1 expr act -65%, Mito fusion act -4% and HEK293 tox inconclusive.
CCOC(=O)c1[nH]c2ccc(OC)cc2c1NC(=S)N1CCN(c2cccc(C)c2C)CC1 was read as GLP-1R agonist -13%, GLP1R inv ag inconclusive, BRCA1 expr act -61%, Mito fusion act 6% and HEK293 tox inconclusive.
[O-]/[N+](=C/c1cccnc1)c1ccc(Br)cc1 was read as GLP-1R agonist -21%, GLP1R inv ag 0%, BRCA1 expr act 11µM*, Mito fusion act -1% and HEK293 tox 3%.
`COc1ccc(OCCOc2cccc(C=C3C(=O)NC(=O)NC3=O)c2)cc1` gave Mito fusion act 1%.
Screening N#CC(C(=O)C12CC3CC(CC(C3)C1)C2)c1nc2ccccc2[nH]1 (stereo unspecified) returned GLP-1R agonist -3%, GLP1R inv ag 1.1µM*, BRCA1 expr act -31%, Mito fusion act -2% and HEK293 tox -10%.
CCOC(=O)c1ccc(N2C(=O)c3[nH]nc(-c4ccccc4)c3C2c2ccc(CC)cc2)cc1 (stereo unspecified) was read as GLP-1R agonist -6%, GLP1R inv ag 11µM*, BRCA1 expr act -73% and HEK293 tox inconclusive.
O=C(CNC(=O)c1ccc(Br)cc1)Nc1ccc(Br)cc1C(=O)c1ccccc1 was read as GLP-1R agonist 4%, GLP1R inv ag -20%, BRCA1 expr act -58%, Mito fusion act 18µM* and HEK293 tox -39%.

Screens from PubChem BioAssay.
